{"source": "the supplement of paper PMC6411743", "target": "T1, PINX1 (UniProt Q96BK5)", "T1 sequence (whole entry)": "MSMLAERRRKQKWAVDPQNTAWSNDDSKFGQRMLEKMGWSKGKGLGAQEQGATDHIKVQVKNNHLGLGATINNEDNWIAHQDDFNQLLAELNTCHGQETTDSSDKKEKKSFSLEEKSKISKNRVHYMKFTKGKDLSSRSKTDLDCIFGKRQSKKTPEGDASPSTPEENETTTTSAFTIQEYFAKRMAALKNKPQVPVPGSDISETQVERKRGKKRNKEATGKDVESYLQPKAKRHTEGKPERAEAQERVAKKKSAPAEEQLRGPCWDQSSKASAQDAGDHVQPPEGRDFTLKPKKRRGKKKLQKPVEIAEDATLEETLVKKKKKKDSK", "assay": "NP40-soluble protein abundance relative to vehicle (solubility fold change) (ratio); higher = more soluble protein in presence of GTP", "description": "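Solubility proteome profiling in Jurkat crude lysate. Lysate was treated with Mg-GTP (0.1-10 mM) for 10 min at room temperature and 3 min at 37 °C, then solubilised with 0.8% NP40 and benzonase, followed by ultracentrifugation. Proteins were quantified by TMT10 LC-MS/MS; the value is the NP40-soluble abundance relative to the NP40-processed vehicle, from 3 independent experiments.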", "note": "± gives the standard deviation of the averaged measurements. Of roughly 5,400 targets only a part is listed; those with the largest changes were picked by preference.", "data": [{"smiles": "Nc1nc2c(ncn2[C@@H]2O[C@H](COP(=O)(O)OP(=O)(O)OP(=O)(O)O)[C@@H](O)[C@H]2O)c(=O)[nH]1", "note": "[guanosine triphosphate]", "values": [{"measurement": "NP40-soluble protein abundance", "setting": "concentration: 0.1mM", "result": "1.22 ± 0.065"}, {"measurement": "NP40-soluble protein abundance", "setting": "concentration: 0.5mM", "result": "1.28 ± 0.074"}, {"measurement": "NP40-soluble protein abundance", "setting": "concentration: 1mM", "result": "1.45 ± 0.033"}, {"measurement": "NP40-soluble protein abundance", "setting": "concentration: 2mM", "result": "1.64 ± 0.093"}, {"measurement": "NP40-soluble protein abundance", "setting": "concentration: 4mM", "result": "1.96 ± 0.15"}, {"measurement": "NP40-soluble protein abundance", "setting": "concentration: 6mM", "result": "2.01 ± 0.21"}, {"measurement": "NP40-soluble protein abundance", "setting": "concentration: 8mM", "result": "2.36 ± 0.13"}, {"measurement": "NP40-soluble protein abundance", "setting": "concentration: 10mM", "result": "2.62 ± 0.26"}]}]}
